Measurements reported in PMC5700166.

Target: T1, GST-Co-NF-kB (Capsaspora owczarzaki, UniProt F1ARL5 200-546)
T1 sequence: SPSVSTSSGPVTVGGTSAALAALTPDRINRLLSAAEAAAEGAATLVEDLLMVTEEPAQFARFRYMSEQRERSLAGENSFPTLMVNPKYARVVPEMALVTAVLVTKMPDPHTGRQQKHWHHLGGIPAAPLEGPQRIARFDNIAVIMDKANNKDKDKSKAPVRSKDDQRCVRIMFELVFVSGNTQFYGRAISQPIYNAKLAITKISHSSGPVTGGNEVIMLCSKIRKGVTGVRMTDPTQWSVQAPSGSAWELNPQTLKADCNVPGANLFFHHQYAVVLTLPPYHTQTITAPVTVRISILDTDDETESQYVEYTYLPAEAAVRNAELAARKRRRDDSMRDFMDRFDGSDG
Experiment: protein-binding microarray (PBM); PBM: ~300 nM protein, 6 mM HEPES pH 7.8, 80 mM KCl, 0.5 mM EDTA, 0.5 mM EGTA, 6% glycerol, 35 ng/ul poly-dIdC, 1% milk, 1 h, room temperature; Ap Aiptasia and Nv Nematostella (sea anemones) / Co Capsaspora / Aq Amphimedon (sponge) / Dm Drosophila / Hu human; RHD is the Rel homology domain; high values mean tight binding
Details: dsDNA, one strand shown

Going from “CCGATTAACATCACCTGGTCGGGTGATGTTAATCGGGTCTTGATTCGCTTGACGCTGCTG” to “CCGATTAACATCACCCCGCATGCTGATGTTAATCGGGTCTTGATTCGCTTGACGCTGCTG”, the binding signal rises from 1.5 z-score to 1.97 z-score.

Compared with “CCGATTAACATCATGTTTGCGGGTGATGTTAATCGGGTCTTGATTCGCTTGACGCTGCTG”, “CCGATTAACATCACGGAAAAAACTGATGTTAATCGGGTCTTGATTCGCTTGACGCTGCTG” is higher in binding signal: 1.02 z-score for the first, 1.37 z-score for the second.

First: CCGATTAACATCAGGAAGGGCGGTGATGTTAATCGGGTCTTGATTCGCTTGACGCTGCTG
Second: CCGATTAACATCATATTGGGAAATGATGTTAATCGGGTCTTGATTCGCTTGACGCTGCTG
The binding signal of the first is lower: 1.08 z-score for the first, 2.03 z-score for the second.

Going from “CCGATTAACATCAATTCCCAACCTGATGTTAATCGGGTCTTGATTCGCTTGACGCTGCTG” to “CCGATTAACATCACGGGCAGTGGTGATGTTAATCGGGTCTTGATTCGCTTGACGCTGCTG”, the binding signal falls from 2.06 z-score to 1.25 z-score.

Target: T2, GST-Dm-Relish (Drosophila melanogaster, UniProt Q94527 99-473)
T2 sequence: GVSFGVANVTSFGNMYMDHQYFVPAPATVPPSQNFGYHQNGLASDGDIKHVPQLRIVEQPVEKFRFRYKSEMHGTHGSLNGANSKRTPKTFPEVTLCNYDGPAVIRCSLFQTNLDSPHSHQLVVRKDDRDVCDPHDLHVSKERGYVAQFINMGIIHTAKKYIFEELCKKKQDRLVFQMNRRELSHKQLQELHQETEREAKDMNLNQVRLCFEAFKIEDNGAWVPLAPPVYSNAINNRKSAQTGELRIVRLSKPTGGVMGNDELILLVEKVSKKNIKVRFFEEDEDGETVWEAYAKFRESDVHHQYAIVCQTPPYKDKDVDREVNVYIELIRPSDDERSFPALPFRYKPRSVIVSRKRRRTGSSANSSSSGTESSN
Experiment: as above
Details: dsDNA, one strand shown

Compared with “CCGATTAACATCACCGAAATTCCTGATGTTAATCGGGTCTTGATTCGCTTGACGCTGCTG”, “CCGATTAACATCACCTGGTCGGGTGATGTTAATCGGGTCTTGATTCGCTTGACGCTGCTG” is lower in binding signal: 1.25 z-score for the first, 1.13 z-score for the second.

First: CCGATTAACATCATGATATCCGGTGATGTTAATCGGGTCTTGATTCGCTTGACGCTGCTG
Second: CCGATTAACATCATTTCTTACGGTGATGTTAATCGGGTCTTGATTCGCTTGACGCTGCTG
The binding signal of the first is lower: 1.07 z-score for the first, 1.25 z-score for the second.

First: CCGATTAACATCAGGAAATACCATGATGTTAATCGGGTCTTGATTCGCTTGACGCTGCTG
Second: CCGATTAACATCAAAAATTCCGGTGATGTTAATCGGGTCTTGATTCGCTTGACGCTGCTG
The binding signal of the first is higher: 3.07 z-score for the first, 2.45 z-score for the second.

Going from “CCGATTAACATCAGGAAAGTACATGATGTTAATCGGGTCTTGATTCGCTTGACGCTGCTG” to “CCGATTAACATCACGGAAAAAACTGATGTTAATCGGGTCTTGATTCGCTTGACGCTGCTG”, the binding signal falls from 6.88 z-score to 1.6 z-score.

Compared with “CCGATTAACATCACCAGGTTAGGTGATGTTAATCGGGTCTTGATTCGCTTGACGCTGCTG”, “CCGATTAACATCACAGCGTGAGGTGATGTTAATCGGGTCTTGATTCGCTTGACGCTGCTG” is lower in binding signal: 1.36 z-score for the first, 1.34 z-score for the second.

Going from “CCGATTAACATCAGGTAAGTCCATGATGTTAATCGGGTCTTGATTCGCTTGACGCTGCTG” to “CCGATTAACATCACGGAATTTTATGATGTTAATCGGGTCTTGATTCGCTTGACGCTGCTG”, the binding signal falls from 1.83 z-score to 1.2 z-score.

Compared with “CCGATTAACATCAATGGAATTCCTGATGTTAATCGGGTCTTGATTCGCTTGACGCTGCTG”, “CCGATTAACATCACCTTGAACGGTGATGTTAATCGGGTCTTGATTCGCTTGACGCTGCTG” is lower in binding signal: 3.2 z-score for the first, 1.69 z-score for the second.

Compared with “CCGATTAACATCACTCTTCTCGGTGATGTTAATCGGGTCTTGATTCGCTTGACGCTGCTG”, “CCGATTAACATCAAGTAAATTCCTGATGTTAATCGGGTCTTGATTCGCTTGACGCTGCTG” is higher in binding signal: 1.33 z-score for the first, 2.49 z-score for the second.

Going from “CCGATTAACATCACGGGCAGTGGTGATGTTAATCGGGTCTTGATTCGCTTGACGCTGCTG” to “CCGATTAACATCACAGAATTTCCTGATGTTAATCGGGTCTTGATTCGCTTGACGCTGCTG”, the binding signal rises from 1.02 z-score to 1.09 z-score.
